# Giardia kill = Small Molecules that selectively kill Giardia lamblia: qHTS; Giardia lamblia trophozoite viability; 340,000 compounds, 0.15% hits; activity change, % at 7.66 µM, hits read low; in the data active = activity change below about -80%; inconclusive = between about -30% and that limit;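 also: parasites exposed to compound for two days anaerobically before the ATP read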
#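 Trophozoites 100 cells/well + cpd; 48 hrs, 37 deg C, anaerobic. ATPLite 1-Step added, 15-30 min RT, luminescence read (ATP-based viability).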
# Integrin act MD = qHTS for Activators of Integrin-Mediated Alleviation for Muscular Dystrophy. Potency, µM (doses to about 38.3 µM), hits mostly activators. 350,000 compounds, 0.064% hits. alpha7betagal myoblasts, beta-gal FDG fluorescence, 48 h; also: nearly all actives have a fitted effect of over 60% in size
#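 Alpha7betagal+/- myoblasts (passage 13) were plated 16-24 hr, then exposed to compounds (1:260 dilution of DMSO stock) for 48 hours at 37C. After MPER lysis, β-galactosidase reporter activity was read as FDG fluorescence (ex 480/em 540) after 30 minutes.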
# RORgamma inh = qHTS for inhibitors of ROR gamma transcriptional activity | Potency, µM (titrated, usually from 53.6 µM), hits mostly inhibitors | Drosophila S2 Gal4-RORgamma UAS-luciferase reporter, 20 h | 310,000 compounds, 5.4% hits | Nuclear receptor ROR-gamma (Mus musculus), P51450; also: nearly all actives have a fitted effect of over 60% in size
#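 Luminescence from a UAS-regulated Photinus luciferase reporter in stably transfected Drosophila Schneider cells is measured; decreased signal marks ROR gamma inhibition. Fusion expression is induced by 700 uM copper sulfate for 20 hr.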
# Gal4-VP16 FLuc = VP16 counterscreen qHTS for inhibitors of ROR gamma transcriptional activity | Drosophila S2 Gal4-VP16 UAS-luciferase, luminescence, 20 h | Potency, µM (highest dose often 53.6 µM), hits mostly inhibitors | 310,000 compounds, 3.5% hits | AID 2546, 2010;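 also: Gal4-VP16 expression switched on by copper sulfate through the metallothionein promoter; nearly all actives have a fitted effect of over 50% in size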
# ERG-DNA inh = qHTS for Small Molecule Inhibitors of the ERG Ets/DNA interaction | Transcriptional regulator ERG (Homo sapiens), P11308 | fluorescence polarization, His-ERG Ets domain / labelled DNA | Potency, µM (titrated, usually from 76.9 µM), actives largely listed as inhibitors | 370,000 compounds, 0.028% hits | AID 624246, 2012; active = well fitted inhibition curve with a large enough effect in the polarisation, with a control signal flat; inconclusive = small, poorly fitted or top-dose-only effect, or effect the other way, or a change in a side signal; inactive = no such curve, though single readings can be large or run the other way; the % refers to the polarisation;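 also: polarization taken with two DNA probes labelled with fluorescein and Texas red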
# Target sequence (P11308 whole entry, looked up, the tested form may be a part): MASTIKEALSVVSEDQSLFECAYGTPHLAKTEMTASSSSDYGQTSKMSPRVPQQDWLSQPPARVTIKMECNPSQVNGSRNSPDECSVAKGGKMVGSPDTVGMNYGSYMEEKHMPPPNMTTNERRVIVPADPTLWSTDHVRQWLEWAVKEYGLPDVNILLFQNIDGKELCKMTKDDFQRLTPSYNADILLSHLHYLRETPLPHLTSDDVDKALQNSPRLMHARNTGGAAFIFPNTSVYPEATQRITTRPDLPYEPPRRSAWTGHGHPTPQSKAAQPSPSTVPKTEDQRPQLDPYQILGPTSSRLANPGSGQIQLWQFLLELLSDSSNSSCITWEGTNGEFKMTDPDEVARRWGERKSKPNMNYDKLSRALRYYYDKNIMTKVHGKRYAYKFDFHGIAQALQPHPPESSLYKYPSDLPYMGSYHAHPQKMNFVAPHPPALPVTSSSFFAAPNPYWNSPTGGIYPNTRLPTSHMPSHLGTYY
#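 His-tagged ERG Ets domain (1 uM in the protein solution; 300mM KCl, 50mM Tris-HCl, 1mM EDTA, 1mM DTT, pH 7.5) received compound, then a probe mix of 5 nM fluorescein-DNA and 100nM Texas-615-DNA. Fluorescence polarization was read for both dyes.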
# Hits are given with their value; – = inactive; ? = inconclusive; · = no result given; [ ] = another dose, or the depositor's remark. The sample as a whole holds a higher share of hits than the screen did. Unless noted, calls follow the shape of the dose curve; as a rule, active = well fitted curve in the direction sought with a large enough effect; inconclusive = small, poorly fitted or top-dose-only effect, or another doubt; inactive = no such curve, though single readings can be large; an effect the other way counts as inactive or inconclusive.
SMILES,Giardia kill,Integrin act MD,RORgamma inh,Gal4-VP16 FLuc,ERG-DNA inh
C=CCn1c(-c2csc(-c3ccccc3)n2)n[nH]c1=S,–,–,3.98µM,0.708µM,–
O=C(CCn1c(=O)c2ccccc2n(Cc2ccccc2)c1=O)NC1CCN(Cc2ccccc2)CC1,–,–,0.11µM,–,–
O=C(NC12CC3CC(CC(C3)C1)C2)c1ccc(Br)o1,–,–,?,–,–
O=C(NNC(=O)c1ccccc1Cl)c1cccs1,–,–,–,?,–
CN1/C(=C\C=N\O)C(C)(C)c2ccccc21,–,–,–,–,–
COc1cc(CCCN2C(=S)NC[C@@H]2Cc2ccccc2)cc(OC)c1OC,–,–,10µM,?,–
CCOc1cc(C(=O)N(C)CC(=O)Nc2cccc(F)c2)ccc1OCC(=O)N1CCOCC1,?,–,·,·,–
COc1ccc(CC(=O)NNc2ncnc3c2cnn3-c2ccc(C)cc2)cc1OC,–,–,6.3µM,?,–
COc1ccc(-c2[nH]ncc2-c2ccc(Cl)cc2)c(O)c1,–,–,8.9µM,?,–
O=C(c1cc2cc([N+](=O)[O-])ccc2oc1=O)N1CCOCC1,–,–,5.01µM,?,–
CCC(=O)NNc1nc2c(C)c(C)ccc2s1,?,–,7.9µM,–,–
COc1ccccc1NC(=O)CN1C(=O)CCSc2ccccc21,·,·,·,·,–
COC(=O)c1ccc(NC(=S)NC2CCCCC2)cc1,–,–,7.1µM,?,–
CC(=O)NCCNc1nc(-c2cccnc2)nc2ccccc12,·,·,–,–,·
CC[C@H](C)[C@H](N)C(=O)N[C@@H](CCCNC(=N)N)C(=O)N[C@@H](CCC(N)=O)C(=O)NCC(=O)N1CCC[C@H]1C(=O)N[C@@H](CCCCN)C(=O)N[C@@H](CCC(=O)O)C(=O)N1CCC[C@H]1C(=O)N[C@@H](Cc1ccccc1)C(=O)N[C@@H](CCCNC(=N)N)C(=O)N[C@@H](CC(=O)O)C(=O)N[C@@H](Cc1ccc(O)cc1)C(=O)N[C@H](C(=O)N[C@@H](CC(=O)O)C(=O)N[C@@H](CCCNC(=N)N)C(=O)N[C@@H](Cc1ccccc1)C(=O)N[C@@H](Cc1ccc(O)cc1)C(=O)N[C@@H](CCCCN)C(=O)N[C@H](C(=O)N[C@@H](CC(C)C)C(=O)O)[C@@H](C)O)C(C)C,·,·,–,–,·
COCCCNC(=S)NNC(=S)Nc1ccccc1,–,–,?,–,–
COc1ccc(-n2c(SCC(=O)Nc3ccc(C(=O)O)cc3)nnc2-c2ccccc2)cc1OC,–,–,–,–,–
COc1ccc(Oc2ncc3ncc(=O)n(C[C@H]4CCCO4)c3n2)cc1,·,·,–,–,·
CSCCC(NC(=O)c1ccccc1)C(=O)N/N=C(\C)c1ccccc1 (centres undefined),–,–,–,–,–
c1nnc(NC2=NCCC2)s1,–,–,–,–,–
Cc1ccc(OCc2ccc(C(=O)Nc3nc4ccccc4n3C)o2)c([N+](=O)[O-])c1,–,–,5.6µM,3.2µM,–
S=C(NCc1ccco1)Nc1ccc(Cl)c(Cl)c1,–,–,13µM,16µM,·
O=C(Nc1ccc(OC(F)F)cc1)c1ncc(Cl)c(Cl)c1Cl,–,–,5µM,–,–
CCOc1ccc(Cn2c3ccc(OC)cc3c3nc4ccccc4nc32)cc1OC,–,–,12.6µM,?,–
Cc1ccc2[nH]c(CNC(=O)C3CCCCC3)cc2c1,–,–,–,–,–
SMILES,Giardia kill,Integrin act MD,RORgamma inh,Gal4-VP16 FLuc,ERG-DNA inh
Cc1ccc(S(=O)(=O)/N=C2\C=C(Nc3cccc(C(=O)O)c3)C(=O)c3ccccc32)c(C)c1,–,–,?,?,–
COc1ccc(-c2cn[nH]c2-c2ccc(OC)cc2O)cc1,–,–,?,20µM,–
O=C(O)COn1c(-c2ccc(Cl)cc2)nc2ccc(Cl)cc21,–,–,–,–,–
C=C(C)CNC(=S)NNC(=O)CCn1c2ccccc2c2ccccc21,–,–,7.08µM,?,–
CCOC(=O)CCN1C(=O)[C@H]2[C@H]3[C@H](O)[C@H](O)C/C(=N/OCC(C)C)[C@H]3CC[C@@H]2C1=O,·,·,–[10 µM],–[10 µM],·
CCOC(=O)/C=C/C(=O)OCC(=O)N1CCN(C(=O)c2ccco2)CC1,–,–,11µM,?,–
COc1cccc(N2CCN(CC(=O)NC(=O)NC3CCCCC3)CC2)c1,–,–,·,·,–
CCOC(=O)CCCCC(=O)c1[nH]c(=O)[nH]c1CSc1nnc2c3ccccc3n(C(C)C)c2n1,–,–,–,–,–
COc1ccccc1/C=C1\NC(=S)N(CC2CCCO2)C1=O (centres undefined),–,–,–,13µM,·
Cc1cccc(C)c1NC(=S)/N=C/N(C)C,–,–,20µM,–[10 µM],–
CCc1nnc(N/N=C/c2ccc(-c3ccc([N+](=O)[O-])cc3)o2)n1N,–,–,3.5µM,?,–
O=C(NC(=S)Nc1cnc2ccccc2c1)c1ccccc1,–,–,5.6µM,?,–
CCOC1(OCC)C(c2ccc(Cl)cc2)C(C#N)(C#N)C1(OCC)OCC (centres undefined),–,–,13µM,–,–
Cc1nc2ccccc2n1CC(=O)NC1CCCC1,–,–,–,–[10 µM],–
COc1ccc(NC(=S)NNC(=O)c2ccccc2OC(F)F)cc1,–,–,13µM,–,–
C/C(=N\Nc1nc(C(C)(C)C)cs1)c1ccc(O)cc1,–,–,?,10µM,–
CCN1C(=S)N[C@@H](c2cccs2)C(C(=O)OC)=C1C,–,–,4µM,20µM,–
CCn1c(O)c(N=N)c2ccccc21,–,–,–,–,–
NC1=CC(=O)c2cccc3cccc1c23,·,·,11.2µM,22.4µM,·
Cc1c(C(=O)NN)sc(=S)n1C,–,–,–,–,–
Cc1ccc(NC(=S)c2nc3ccccc3[nH]2)cc1,?,–,3.16µM,7.94µM,–
O=C(COC(=O)Cc1ccc(Br)cc1)NCc1ccc(F)cc1,–,–,–,–,–
Cc1ccc(OCc2n[nH]c(=S)n2-c2ccc(Br)cc2)cc1,–,–,2.2µM,5.6µM,–
Cc1ccc(C(=O)N(Cc2nc3ccccc3c(=O)[nH]2)C2CCCC2)cc1,–,–,–,7.1µM,–
CSc1ccc(CCNC(=O)c2csc3c2CCCCC3)cc1,·,·,·,·,–
COc1ccc(CNC(=O)CN(C(=O)CCC(=O)Nc2ccccn2)c2cccc(C)c2C)cc1,–,–,–,–,–
Cc1ccccc1OCc1n[nH]c(=S)n1-c1ccccc1,–,–,2.5µM,8.9µM,–
COc1ccc(CCNC(=O)C(=O)NCc2cccs2)cc1OC,–,–,–,–,–
